Measurements: PubChem BioAssay (Tox21)
Calls of active or inactive are those of the source. Unless noted, the call rests on the fitted dose curve; in most records, active means well fitted curve in the direction sought with a large enough effect in the repeat runs; inconclusive means weak or mixed curves; inactive means no such curve, though single readings can be large; an effect the other way counts as inactive or inconclusive.

What was measured:
[1] = qHTS assay for small molecule agonists of the p53 signaling pathway (AID 651631; calls by dose curve; further: nearly all actives have a fitted effect of over 15% in size)
Procedure, shortened: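 Agonist mode screen using a stably integrated beta-lactamase gene under p53 response elements in HCT-116 cells. Compound exposure lasts 16 h at 37 °C; fluorescence intensity is measured following 2 h FRET substrate loading.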

[2] = qHTS assay for small molecules that induce genotoxicity in human embryonic kidney cells expressing luciferase-tagged ATAD5 (AID 651632); further: nearly all actives have a fitted effect of over 15% in size
Procedure, shortened: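 Cells were seeded at 2,000 per well, dosed with compound, and incubated 16 hr at 37C in 5% CO2. Luciferase activity was then quantified after a 30 min room-temperature incubation with Amplite.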

[3] = qHTS assay for small molecule agonists of the p53 signaling pathway - cell viability (AID 651633; calls by dose curve;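 further: p53RE-bla HCT reporter cells with a stable beta-lactamase p53 reporter; series mostly up to about 83 µM; nearly all actives have a fitted effect of over 30% in size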)
Procedure, shortened: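 p53RE-bla cells were treated with compound for 16 hours at 37 C. Cytotoxicity was then measured as CellTiter-Glo luminescence after 30 min at room temperature.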

[4] = qHTS assay for small molecule disruptors of the mitochondrial membrane potential - cell viability (AID 720634; calls by dose curve;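 further: human HepG2 liver cancer cells; series mostly up to about 83 µM; nearly all actives have a fitted effect of over 20% in size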)
Procedure, shortened: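 Cytotoxicity was measured by ATP quantitation in HepG2 wells that had first been treated with compound for 1 hr and stained with m-MPI dye; CellTiter-Glo incubation was 30 min at room temperature.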

[5] = qHTS assay for small molecule disruptors of the mitochondrial membrane potential (AID 720635); further: potency means the concentration at half of the fitted maximal effect
Procedure, shortened: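 HepG2 cells exposed to compound 1 hr at 37C, then Mito-MPS dye 30 min. Ratio read of aggregate (540/590 nm) versus monomer (490/535 nm) fluorescence.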

[6] = qHTS assay to test for compound auto fluorescence at 590 nm (red) in HepG2 cells (AID 720674)
Procedure, shortened: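 Seeding: 2,000 HepG2 cells/well, MEM/10% FBS, overnight 37 C. Dosing: compound vs DMSO. Incubation: 1 hr, 37 C, 5% CO2. Read: fluorescence 540 ex/590 em, Rose Bengal sodium as red reference.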

[7] = qHTS assay to test for compound auto fluorescence at 535 nm (green) in HepG2 cells (AID 720675)
[8] = qHTS assay to test for compound auto fluorescence at 460 nm (blue) in HEK293 cells (AID 720678)
Procedure, shortened: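 Cells were seeded and left to adhere for 4-5 hr at 37C. Compounds were then pin-transferred. After an overnight incubation at 37C under 5% CO2, intrinsic fluorescence at 405/460 nm was measured and referenced to triamterene.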

[9] = qHTS assay to test for compound auto fluorescence at 590 nm (red) in HEK293 cells (AID 720679)
Procedure, shortened: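 Each well held 2,000 HEK293 cells in medium containing 10% dialyzed FBS. Following 4-5 hr attachment at 37C, 23 nL test compound or DMSO was added; plates sat overnight, and red fluorescence (540/590nm) was recorded.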

[10] = qHTS assay to test for compound auto fluorescence at 535 nm (green) in HEK293 cells (AID 720680)
[11] = qHTS assay to test for compound auto fluorescence at 460 nm (blue) in HEK293 cell free culture (AID 720681)
Procedure, shortened: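 Compounds were added to cell-free DMEM with 10% FBS and fluorescence read directly. The blue channel used 405 nm excitation and 460 nm emission, with triamterene as the reference fluorophore.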

[12] = qHTS assay to test for compound auto fluorescence at 535 nm (green) in HEK293 cell free culture (AID 720682)
Procedure, shortened: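 No cells present: wells hold DMEM supplemented with 10% FBS, into which compound or vehicle is pinned. Green emission is then recorded (485 nm excitation, 535 nm emission) and scaled to fluorescein.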

[13] = qHTS assay to test for compound auto fluorescence at 590 nm (red) in HEK293 cell free culture (AID 720683)
Procedure, shortened: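 Cell-free wells of DMEM with 10% FBS received compound, and intrinsic fluorescence was read at excitation/emission 540/590 nm. Values expressed as equivalence to Rose Bengal sodium.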

[14] = qHTS assay to test for compound auto fluorescence at 590 nm (red) in HepG2 cell free culture (AID 720684)
Procedure, shortened: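 Rose Bengal sodium served as the reference for red signal. Test compounds were dispensed into serum-containing MEM (10% FBS) without cells, and plates were read at 540/590 nm.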

[15] = qHTS assay to test for compound auto fluorescence at 460 nm (blue) in HepG2 cell free culture (AID 720685)
Procedure, shortened: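 Cell-free plates of MEM plus 10% FBS received 23 nL compound or DMSO vehicle; blue-channel (405/460 nm) intensity scored against triamterene as reference fluorophore.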

[16] = qHTS assay to test for compound auto fluorescence at 535 nm (green) in HepG2 cell free culture (AID 720686)
[17] = qHTS assay to test for compound auto fluorescence at 460 nm (blue) in HepG2 cells (AID 720687)
Procedure, shortened: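 HepG2 cells in MEM with 10% FBS, attached overnight at 37 C, were exposed to compound or DMSO for 1 hr at 37 C, 5% CO2. Blue fluorescence was read at 405/460 nm, with triamterene as reference fluorophore.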

[18] = target: Glucocorticoid receptor (Homo sapiens) (UniProt P04150); experiment: qHTS assay to identify small molecule agonists of the glucocorticoid receptor (GR) signaling pathway (AID 720691; active means well fitted activation curve with a large enough effect in the signal ratio in the repeat runs, not every such curve was filed as active; inconclusive means weak or mixed curves, or effect the other way; inactive means no such curve, though single readings can be large or run the other way; the % refers to the signal ratio; further: potency means the concentration at half of the fitted maximal effect)
Procedure, shortened: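 Steps: seed GR-bla HeLa cells, incubate 4 h at 37 C/5% CO2; pin-transfer DMSO-dissolved compounds; incubate 18 h at 37 C; add LiveBLAzer B/G FRET substrate; after 2 h at room temperature, measure fluorescence.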

[19] = qHTS assay for small molecules that induce genotoxicity in human embryonic kidney cells expressing luciferase-tagged ATAD5 - cell viability (AID 651634; calls by dose curve; further: nearly all actives have a fitted effect of over 25% in size)
Procedure, shortened: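 Cells (HEK293T, luciferase-tagged ATAD5) are seeded at 2,000 per well, dosed with compound or DMSO vehicle, and incubated 15.5 hr at 37C and 5% CO2. CellTiter-Fluor is added for 30 min before fluorescence is measured.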

[20] = target: Glucocorticoid receptor (Homo sapiens) (UniProt P04150); experiment: qHTS assay to identify small molecule antagonists of the glucocorticoid receptor (GR) signaling pathway (AID 720692; active means well fitted inhibition curve with a large enough effect in the signal ratio in the repeat runs, not every such curve was filed as active; inconclusive means weak or mixed curves, or effect the other way; inactive means no such curve, though single readings can be large or run the other way; the % refers to the signal ratio; further: potency means the concentration at half of the fitted maximal effect)
Procedure, shortened: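 Antagonism was scored as loss of dexamethasone-driven (5 nM final) reporter signal in HeLa cells bearing a glucocorticoid response element–beta-lactamase construct, after 18 h compound exposure at 37 C and 2 h FRET substrate loading.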
On the % scale 0 is the no-effect control and ±100 the full control effect.

Sequence of Glucocorticoid receptor (Homo sapiens) (P04150 whole entry, looked up): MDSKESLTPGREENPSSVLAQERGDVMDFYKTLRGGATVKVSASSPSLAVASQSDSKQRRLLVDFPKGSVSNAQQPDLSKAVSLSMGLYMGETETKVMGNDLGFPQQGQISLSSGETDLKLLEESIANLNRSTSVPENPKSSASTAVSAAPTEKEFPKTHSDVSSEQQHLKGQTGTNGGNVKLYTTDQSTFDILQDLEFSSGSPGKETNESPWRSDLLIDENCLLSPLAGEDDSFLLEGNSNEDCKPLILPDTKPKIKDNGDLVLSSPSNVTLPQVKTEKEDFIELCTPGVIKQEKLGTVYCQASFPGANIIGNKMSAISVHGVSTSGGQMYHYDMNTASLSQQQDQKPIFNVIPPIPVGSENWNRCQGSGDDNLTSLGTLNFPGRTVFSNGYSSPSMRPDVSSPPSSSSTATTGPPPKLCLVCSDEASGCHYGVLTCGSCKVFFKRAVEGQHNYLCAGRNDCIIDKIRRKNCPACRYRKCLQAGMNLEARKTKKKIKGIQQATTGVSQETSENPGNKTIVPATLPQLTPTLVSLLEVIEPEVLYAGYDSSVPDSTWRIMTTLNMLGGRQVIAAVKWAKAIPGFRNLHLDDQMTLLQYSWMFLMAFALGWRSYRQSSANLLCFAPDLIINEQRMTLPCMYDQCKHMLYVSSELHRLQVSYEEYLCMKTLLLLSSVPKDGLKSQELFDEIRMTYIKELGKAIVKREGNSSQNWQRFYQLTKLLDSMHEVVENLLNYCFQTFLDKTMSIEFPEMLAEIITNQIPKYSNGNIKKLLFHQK

C[C@@H]1C[C@H]2[C@@H]3CCC4=CC(=O)C=C[C@]4(C)[C@@]3(F)[C@@H](O)C[C@]2(C)[C@H]1C(=O)CO
inactive: Potency [1] | Potency [2] | Potency [3] | Potency [4] | Potency [5] | outcome [6] | outcome [7] | Potency [8] | outcome [9] | outcome [10] | Potency [11] | outcome [12] | outcome [13] | outcome [14] | Potency [15] | outcome [16] | Potency [17]
active: Potency [18] 0.0085 µM [inconclusive]

O=C(O)Cc1ccc(-c2ccccc2)cc1
inactive: Potency [1] | Potency [2] | Potency [3] | Potency [19] | Potency [5] | fluorescence, relative to Rose Bengal [6] 0.37% [at 18.6 µM] | fluorescence, % of fluorescein control [7] -0.0175% [at 18.6 µM] | fluorescence, % of triamterene [8] -0.322% [at 18.6 µM] | fluorescence, % of fluorescent control [9] -0.147% [at 18.6 µM] | fluorescence, % of fluorescein [10] -0.0578% [at 18.6 µM] | fluorescence, % of fluorescent control [11] 0% [at 18.6 µM] | activity change [12] -0.0541% [at 18.6 µM] | fluorescence, % of fluorescent control [13] 0.0962% [at 18.6 µM] | fluorescence, % of Rose Bengal [14] -0.0701% [at 18.6 µM] | fluorescence, % of fluorescein control [16] -0.0983% [at 18.6 µM] | fluorescence, % of fluorescent control [17] -0.1% [at 18.6 µM] | Potency [18] | Potency [20]

C/C=C/C=C/CCCCCCCO
inactive: Potency [1] | Potency [2] | Potency [3] | Potency [19] | outcome [6] | outcome [7] | Potency [8] | outcome [9] | outcome [10] | Potency [11] | outcome [12] | outcome [13] | outcome [14] | Potency [15] | outcome [16] | Potency [18]
active: Potency [20] 38.9 µM

CCCCC/C(=C\c1ccccc1)CO
inactive: Potency [1] | Potency [2] | Potency [3] | outcome [6] | outcome [7] | Potency [8] | outcome [9] | outcome [10] | Potency [11] | outcome [12] | outcome [13] | outcome [14] | Potency [15] | outcome [16] | Potency [17]
active: Potency [5] 30.3 µM
